Reference: PubChem BioAssay (EPA / NIEHS)
The source made the active and inactive calls. Rule for the calls: active = hit-call score of the fitted dose curve at least 0.9, where 1 is the maximum; inactive = score below 0.9.

Key:
[1] = read-out: TIMP metallopeptidase inhibitor 1 (TIMP1), TIMP1 (gene 7076); assay: BSK_hDFCGF_TIMP1: BioMAP Diversity Plus: hDFCGF Assay for TIMP metallopeptidase inhibitor 1 (TIMP1) Biomarker Activity (AID 2283062); details: primary human foreskin fibroblasts; actives raise or lower the signal
Outline: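 Human foreskin fibroblast primary cultures dosed for 24 h; secreted/surface TIMP-1 quantified by ELISA. Bidirectional curve fitting against DMSO baseline; cytotoxicity tracked in parallel cultures by SRB total-protein staining.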

[2] = read-out: Monokine induced gamma interferon (MIG), CXCL9 (gene 4283); assay: BSK_hDFCGF_MIG: BioMAP Diversity Plus: hDFCGF Assay for Monokine induced gamma interferon (MIG) Biomarker Activity (AID 2283063); details: primary human foreskin fibroblasts; actives raise or lower the signal
Outline: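 MIG/CXCL9 measured by ELISA 24 h after dosing primary human skin fibroblasts. Activity fitted in both directions against DMSO controls. Cytotoxicity was checked in parallel cultures by SRB staining read at 560 nm.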

[3] = read-out: Matrix Metallopeptidase 1 (MMP1), MMP1 (gene 4312); assay: BSK_hDFCGF_MMP1: BioMAP Diversity Plus: hDFCGF Assay for Matrix Metallopeptidase 1 (MMP1) Biomarker Activity (AID 2283064); details: primary human foreskin fibroblasts; actives raise or lower the signal
Outline: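 Primary human foreskin fibroblasts exposed to chemicals for 24 h; MMP1 measured by ELISA. Cytotoxicity tracked by SRB staining in parallel cultures; bidirectional fit relative to DMSO.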

[4] = read-out: Vascular cell adhesion molecule 1 (VCAM1), VCAM1 (gene 7412); assay: BSK_hDFCGF_VCAM1: BioMAP Diversity Plus: hDFCGF Assay for Vascular cell adhesion molecule 1 (VCAM1) Biomarker Activity (AID 2283065); details: primary human foreskin fibroblasts; actives raise or lower the signal
Outline: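 Human foreskin fibroblast primary cells dosed with chemical, VCAM-1 measured by ELISA at 24 h. Bidirectional curve fitting relative to DMSO as negative control/baseline.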

[5] = read-out: Intercellular Adhesion Molecule 1 (ICAM1), ICAM1 (gene 3383); assay: BSK_KF3CT_ICAM1: BioMAP Diversity Plus: KF3CT Assay for Intercellular Adhesion Molecule 1 (ICAM1) Biomarker Activity (AID 2283067); details: primary human keratinocytes with fibroblasts; actives raise or lower the signal
Outline: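 Human keratinocyte–foreskin fibroblast co-culture was treated for 24 h. Cell-surface ICAM-1 was quantified by ELISA, fitted bidirectionally relative to DMSO. Cytotoxicity was checked in parallel cultures by SRB total-protein staining.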

[6] = read-out: Interferon-gamma inducible Protein 10 (IP10), CXCL10 (gene 3627); assay: BSK_KF3CT_IP10: BioMAP Diversity Plus: KF3CT Assay for Interferon-gamma inducible Protein 10 (IP10) Biomarker Activity (AID 2283068); details: primary human keratinocytes with fibroblasts; actives raise or lower the signal
Outline: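 KF3CT co-culture (keratinocytes + foreskin fibroblasts), 24 h compound, IP-10 by ELISA; bidirectional fit vs DMSO baseline.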

[7] = BSK_KF3CT_SRB: Viability Assessment in the BioMAP Diversity Plus: KF3CT Assay (AID 2283069); details: primary human keratinocytes with fibroblasts;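 note: total protein by sulforhodamine B staining as a cytotoxicity measure; read 24 h after compound addition; fitted for both signal gain and loss against DMSO baseline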
Outline: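 Human keratinocyte and foreskin fibroblast co-culture exposed to chemical for 24 h. Total protein measured in parallel cultures by 0.1% sulforhodamine B staining after 10% TCA fixation, read at 560 nm; bidirectional fit relative to DMSO.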

[8] = read-out: Interleukin-1 alpha (IL1a), IL1A (gene 3552); assay: BSK_KF3CT_IL1a: BioMAP Diversity Plus: KF3CT Assay for Interleukin-1 alpha (IL1a) Biomarker Activity (AID 2283070); details: primary human keratinocytes with fibroblasts; actives raise or lower the signal
Outline: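 Primary human keratinocyte plus foreskin fibroblast co-culture, dosed and measured at 24 h in 96-well plates. IL-1a level quantified by ELISA; bidirectional fit relative to DMSO.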

[9] = read-out: TIMP metallopeptidase inhibitor 2 (TIMP2), TIMP2 (gene 7077); assay: BSK_KF3CT_TIMP2: BioMAP Diversity Plus: KF3CT Assay for TIMP metallopeptidase inhibitor 2 (TIMP2) Biomarker Activity (AID 2283071); details: primary human keratinocytes with fibroblasts; actives raise or lower the signal
Outline: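 Human primary keratinocyte/foreskin fibroblast co-culture dosed with chemical and sampled at 24 h. TIMP-2 levels quantified by ELISA; bidirectional fitting against DMSO negative control as baseline.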

[10] = read-out: Transforming growth factor beta 1 (TGFb1), TGFB1 (gene 7040); assay: BSK_KF3CT_TGFb1: BioMAP Diversity Plus: KF3CT Assay for Transforming growth factor beta 1 (TGFb1) Biomarker Activity (AID 2283072); details: primary human keratinocytes with fibroblasts; actives raise or lower the signal
Outline: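 Human keratinocyte plus foreskin fibroblast primary co-culture, dosed with chemical for 24 h. TGF-b1 quantified by ELISA. Activity fitted bidirectionally against DMSO negative control as baseline.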

[11] = read-out: C-C motif chemokine 2 (Homo sapiens) (UniProt P13500); assay: BSK_KF3CT_MCP1: BioMAP Diversity Plus: KF3CT Assay for Monocyte Chemoattractant Protein 1 (MCP1/CCL2) Biomarker Activity (AID 2283073); details: primary human keratinocytes with fibroblasts; actives raise or lower the signal
Outline: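 Human keratinocyte–foreskin fibroblast co-culture; MCP-1 measured by ELISA 24 h after dosing. Bidirectional fit vs DMSO; cytotoxicity tracked by SRB total protein in parallel cultures.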

[12] = read-out: Matrix Metallopeptidase 9 (MMP9), MMP9 (gene 4318); assay: BSK_KF3CT_MMP9: BioMAP Diversity Plus: KF3CT Assay for Matrix Metallopeptidase 9 (MMP9) Biomarker Activity (AID 2283074); details: primary human keratinocytes with fibroblasts; actives raise or lower the signal;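 for AC50: MMP9 protein level quantified by ELISA in the co-culture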
Outline: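 Human keratinocyte and foreskin fibroblast co-culture exposed to chemicals for 24 h; MMP9 biomarker measured by ELISA, bidirectional fitting relative to DMSO; cytotoxicity tracked by SRB total protein staining in parallel cultures.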

[13] = read-out: urokinase plasminogen activator (uPA), PLAU (gene 5328); assay: BSK_KF3CT_uPA: BioMAP Diversity Plus: KF3CT Assay for urokinase plasminogen activator (uPA) Biomarker Activity (AID 2283075); details: primary human keratinocytes with fibroblasts; actives raise or lower the signal
Outline: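 Primary human keratinocyte/foreskin fibroblast co-culture exposed to chemical; uPA measured by ELISA at 24 h. Bidirectional fit versus DMSO, with parallel SRB total-protein staining for cytotoxicity.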

[14] = read-out: CD40, CD40 (gene 958); assay: BSK_LPS_CD40: BioMAP Diversity Plus: LPS Assay for CD40 Biomarker Activity (AID 2283076); details: primary human HUVEC with PBMC; actives raise or lower the signal
Outline: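 HUVEC plus PBMC co-culture stimulated with LPS; CD40 quantified by ELISA 24 h after compound dosing. Fitting was bidirectional relative to DMSO. SRB staining of parallel cultures flagged overt cytotoxicity.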

[15] = read-out: E-selectin (Homo sapiens) (UniProt P16581); assay: BSK_LPS_Eselectin: BioMAP Diversity Plus: LPS Assay for Eselectin Biomarker Activity (AID 2283077); details: primary human HUVEC with PBMC; actives raise or lower the signal
Outline: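 Human umbilical vein endothelial cells co-cultured with PBMC under LPS stimulation; cell-surface E-selectin measured by ELISA 24 h after dosing. Change in either direction versus DMSO, with SRB total-protein staining in parallel cultures for cytotoxicity.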

[16] = read-out: Interleukin-8 (IL8), CXCL8 (gene 3576); assay: BSK_LPS_IL8: BioMAP Diversity Plus: LPS Assay for Interleukin-8 (IL8) Biomarker Activity (AID 2283078); details: primary human HUVEC with PBMC; actives raise or lower the signal
Outline: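 Human umbilical vein endothelial cells co-cultured with PBMC, LPS-stimulated, exposed to compound for 24 h. IL-8 quantified by ELISA; fitted in both directions against DMSO, with SRB total-protein staining of parallel cultures for cytotoxicity.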

[17] = BSK_LPS_SRB: Viability Assessment in the BioMAP Diversity Plus: LPS Assay (AID 2283079); details: primary human HUVEC with PBMC;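 note: total protein by sulforhodamine B absorbance as a cytotoxicity measure; measured one day after compound addition; fitted in both directions against DMSO so loss or gain of signal counts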
Outline: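 Co-culture of human umbilical vein endothelial cells and PBMC, read 24 h after dosing. Total protein by 0.1% SRB staining after 10% TCA fixation, absorbance at 560 nm; bidirectional fit against DMSO.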

[18] = read-out: Interleukin-1 alpha (IL1a), IL1A (gene 3552); assay: BSK_LPS_IL1a: BioMAP Diversity Plus: LPS Assay for Interleukin-1 alpha (IL1a) Biomarker Activity (AID 2283080); details: primary human HUVEC with PBMC; actives raise or lower the signal
Outline: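 Human umbilical vein endothelial cells co-cultured with PBMC and stimulated with LPS; IL-1a measured by ELISA 24 h after dosing. Bidirectional fitting against DMSO; cytotoxicity checked by SRB staining in parallel cultures.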

Measured: AC50

Sequence of E-selectin (Homo sapiens) (P16581 whole entry, looked up): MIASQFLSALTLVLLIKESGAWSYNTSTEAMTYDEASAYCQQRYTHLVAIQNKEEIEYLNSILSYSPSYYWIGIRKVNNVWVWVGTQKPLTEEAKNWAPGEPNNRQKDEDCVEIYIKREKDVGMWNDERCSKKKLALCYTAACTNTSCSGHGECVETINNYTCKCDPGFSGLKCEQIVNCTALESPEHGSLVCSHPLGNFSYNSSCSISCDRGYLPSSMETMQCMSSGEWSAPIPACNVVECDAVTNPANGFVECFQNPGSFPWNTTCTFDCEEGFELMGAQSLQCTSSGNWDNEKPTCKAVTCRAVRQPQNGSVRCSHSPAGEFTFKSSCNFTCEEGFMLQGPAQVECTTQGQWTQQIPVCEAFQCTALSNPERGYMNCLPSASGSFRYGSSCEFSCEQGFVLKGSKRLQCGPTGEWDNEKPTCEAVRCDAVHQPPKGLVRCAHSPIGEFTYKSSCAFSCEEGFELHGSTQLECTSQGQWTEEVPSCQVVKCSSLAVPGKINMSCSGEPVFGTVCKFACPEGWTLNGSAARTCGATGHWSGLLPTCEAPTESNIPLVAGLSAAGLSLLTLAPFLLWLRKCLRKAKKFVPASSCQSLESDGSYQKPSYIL

Cc1c(F)c(F)c(COC(=O)C2C(/C=C(\Cl)C(F)(F)F)C2(C)C)c(F)c1F (stereo not drawn)
active: [3] 1.22 µM | [12] 2.72 µM | [14] 13.7 µM | [16] 12.2 µM | [18] 0.3 µM
inactive: all other assays above

CCCC1COC(Cn2cncn2)(c2ccc(Cl)cc2Cl)O1 (stereo not drawn)
active: [14] 20 µM
inactive: all other assays above

N#Cc1nn(-c2c(Cl)cc(C(F)(F)F)cc2Cl)c(N)c1S(=O)C(F)(F)F (stereo not drawn)
active: [6] 29.1 µM | [14] 14.9 µM | [15] 36.8 µM | [16] 23.4 µM | [17] 31.4 µM | [18] 35.9 µM
inactive: all other assays above

CC(C)C1(C)N=C(c2nc3ccccc3cc2C(=O)O)NC1=O (stereo not drawn)
inactive: all assays above

CCNc1nc(Cl)nc(NCC)n1
inactive: all assays above

CCCCNC(=O)n1c(NC(=O)OC)nc2ccccc21
active: [3] 11.3 µM | [8] 20 µM | [17] 7.48 µM
inactive: all other assays above
